# Screening data deposited in PubChem by Buhrlage Lab, Dana-Farber Cancer Institute and Novartis Institutes for BioMedical Research (Cambridge, Mass).
# USP8 block: inhibitors of human USP8 deubiquitinase. purified USP8, Ub-rhodamine cleavage fluorescence, 30 min. Ubiquitin carboxyl-terminal hydrolase 8 (Homo sapiens), P40818. inhibition, % at 20 µM. actives 4.2% (n = 47,000). AID 1645853, 2021
# USP28 block: inhibitors of human USP28 deubiquitinase | purified USP28, Ub-rhodamine cleavage fluorescence, 30 min | inhibition, % at 25 µM | actives 3% (n = 47,000) | AID 1645857, 2021
# USP17 block: inhibitors of human USP17 deubiquitinase | Ubiquitin carboxyl-terminal hydrolase 17-like protein 5 (Homo sapiens), A8MUK1 | purified USP17, Ub-rhodamine cleavage fluorescence, 3 h | inhibition, % at 50 µM | actives 6.5% (n = 47,000)
# Target sequence (A8MUK1 whole entry, looked up): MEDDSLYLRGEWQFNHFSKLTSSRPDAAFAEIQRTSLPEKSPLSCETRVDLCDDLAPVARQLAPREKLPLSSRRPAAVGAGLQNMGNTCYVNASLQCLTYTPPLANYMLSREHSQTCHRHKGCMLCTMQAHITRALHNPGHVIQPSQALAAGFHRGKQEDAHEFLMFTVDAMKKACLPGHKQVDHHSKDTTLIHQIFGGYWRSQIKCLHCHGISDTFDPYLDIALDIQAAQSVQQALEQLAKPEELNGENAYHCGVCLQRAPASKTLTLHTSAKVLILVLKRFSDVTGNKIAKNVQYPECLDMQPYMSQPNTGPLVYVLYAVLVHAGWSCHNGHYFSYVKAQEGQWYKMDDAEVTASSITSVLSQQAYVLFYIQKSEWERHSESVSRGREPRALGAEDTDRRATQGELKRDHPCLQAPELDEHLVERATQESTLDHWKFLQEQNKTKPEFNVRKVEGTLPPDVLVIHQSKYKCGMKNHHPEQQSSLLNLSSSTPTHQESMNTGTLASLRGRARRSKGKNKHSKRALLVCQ
# USP30 inh: inhibitors of human USP30 deubiquitinase. purified USP30, Ub-rhodamine cleavage fluorescence. AID 1645860, 2021. inhibition, % at 25 µM. Ubiquitin carboxyl-terminal hydrolase 30 (Homo sapiens), Q70CQ3. actives 5.3% (n = 47,000)
# * = called active by the depositor; i = inactive; · = not tested or not shown. The list is not random: actives were taken first. Their share in the collection is about 14%. Rule as the data show it: active = inhibition above about 30%; inactive = the rest.
SMILES,USP8 block,USP28 block,USP17 block,USP30 inh
CC1CCC(NCc2c(C(=O)O)n(Cc3ccc(F)cc3)c3ccccc23)CC1 (stereo not given),0.6,10.2,0.8,20.3
Cc1cccc(CCNC(=O)c2ccc(CNS(=O)(=O)c3ccc(F)cc3)cc2)c1,-6.4,2.1,-6.5,34.2*
Cc1ccc(CC(=O)NC(C)C(=O)Nc2nc3ccccc3[nH]2)cc1 (stereo not given),10.5,13.4,12.3,23.8
O=C(C1=C(O)C(=O)N(CCCN2CCOCC2)C1c1cccnc1)c1cc2ccccc2o1 (stereo not given),-20.3,-0.4,-2.2,-5.8
CCN1CCc2nc(-c3ccc(F)cc3)n(CC(=O)N(CC)c3ccccc3)c(=O)c2C1,47.5*,-26.2,-5.9,-100.6
Cc1cccc(NC(=O)N2CCC3(CC2)N=C(c2ccccc2)C(=O)N3)c1,10.1,-6.0,0.0,-0.4
CCc1ccc2nc(NC(=O)C3CCCCN3S(=O)(=O)c3ccccc3)sc2c1 (stereo not given),22.6,17.3,5.0,11.3
O=C(NCCc1ccccc1)c1nnn(Cc2cccc(Cl)c2)c1-n1cccc1,8.0,78.4*,15.3,-40.7
COc1cccc(-c2cn3c(-c4ccccc4)c(-c4ccccc4)nc3n2-c2cccc(Cl)c2)c1,81.2*,4.8,27.9,5.7
CC(C)c1nc2sc3c(SCC(=O)N4CCOCC4)ncnc3c2c2c1CCC2,0.1,34.7*,-24.2,-8.6
N#Cc1cccc(NC(=O)Cn2cccc(-c3nc(-c4ccccc4)no3)c2=O)c1,22.6,-179.3,-164.9,i
Cc1cc(C)c2c(c1)C(NC(=O)c1cnccn1)CCO2 (stereo not given),-0.2,0.0,3.0,4.8
Cn1cc(-c2cnc(-c3cccc(F)c3)nc2)cc1C(=O)NCc1cccnc1,0.6,0.0,51.5*,2.8
Cc1cc(OCC(=O)Nc2ccccc2C#N)nc(-c2ccc(F)cc2)n1,-14.5,-6.1,35.5*,-24.7
COc1cc2c(C#N)c(N3CCCC3)nc3c2c(n1)NC(C)(c1ccc(-c2ccccc2)cc1)N3 (stereo not given),39.0*,0.6,-25.0,i
Cc1ccc(NC(=O)c2nnn(-c3cccc(F)c3)c2C)cc1C,16.3,20.4,13.4,11.8
CCN1CCc2nc(-c3ccccc3)n(CC(=O)N3CCOc4ccc(C)cc43)c(=O)c2C1,58.6*,-0.2,13.9,-43.1
Cc1ccc(NC(=O)c2nnn(-c3ccccc3)c2C)c(C)c1,5.3,-6.3,7.0,1.3
O=C1COc2ccc(S(=O)(=O)N3CCCC3C(=O)N3CCc4ccccc4C3)cc2N1 (stereo not given),1.7,3.2,0.7,6.2
O=C(c1cccc(F)c1)N1CCCC(c2[nH]nc3nccnc23)C1 (stereo not given),4.0,8.7,9.7,16.5
CCc1ccc2nc(NC(=O)c3ccc(=O)[nH]c3)sc2c1,-4.8,0.7,33.3*,1.2
CC1CCC(NC(=O)c2cnn3c4c(cnc23)CCCCCC4)CC1 (stereo not given),-15.6,4.2,5.4,13.1
CC1(C)OC(=O)[C@]2(C)C[C@@H](C(=O)Nc3cnc4ccccc4c3)[C@@]1(C)N2,3.9,-1.0,1.1,-12.9
COc1ccc(N2CCN(C(=O)c3csc4ccccc34)CC2)cc1,-9.1,-10.5,-6.0,-0.6
CC(C)(C)c1ccc(C(=O)Nc2ccc(Cn3cncn3)cc2)cc1,-13.1,55.5*,3.3,3.1
SMILES,USP8 block,USP28 block,USP17 block,USP30 inh
O=C1CSCC(=O)N1c1ccc2c(c1)OCO2,13.6,5.3,·,-3.9
CCN(Cc1ccccc1)S(=O)(=O)c1ccc(C(=O)Nc2sccc2C(N)=O)cc1,-17.3,·,42.8*,·
Cc1nc(-c2noc(-c3cccc(F)c3)n2)cn1CC(=O)Nc1ccccc1,38.2*,-4.8,-16.6,-4.2
Oc1sc(C=Nc2cc(Cl)ccc2Cl)c2ccccc12,46.8*,-0.2,54.2*,-57.7
Cc1ccc(NC(=O)Nc2cccn3nc(C)nc23)cc1,3.1,47.4*,0.6,14.2
CC(C)(C)OC(=O)N1CCC[C@H]1C(=O)N1CCC(C(=O)N[C@H](CC(N)=O)C(=O)O)(c2ccccc2)CC1,2.5,0.7,7.8,4.2
Cc1ccc(C)c(Cn2nnc3c(=O)[nH]c(C4CCN(S(=O)(=O)c5ccc(S(=O)(=O)NC6CC6)cc5)CC4)nc32)c1,-42.4,42.2*,30.3*,51.6*
Clc1ccccc1-c1cnc2sc(NCCc3ccccn3)nn12,-1.8,28.2,12.6,33.2*
CC(C)(C)C(=O)C1C2C(=O)N(Cc3ccccc3)C(=O)C2C2c3ccccc3C=CN12 (stereo not given),80.6*,-12.4,56.3*,-95.5
O=C(CC(c1cccc(F)c1)n1cccc1)NCc1ccccc1 (stereo not given),-52.7,-0.4,7.9,0.2
Cc1nc(C2CCN(C(=O)OC(C)(C)C)CC2)cc(N2CC(C)OC2=O)n1 (stereo not given),-93.3,1.5,-21.4,-10.7
C=C1CCC[C@]2(C)C[C@H]3OC(=O)C(CN4CCCCC4C)[C@H]3CC12 (stereo not given in full),-14.0,-8.7,-0.1,43.2*
CC(C)c1cnn2c(NCc3ccccc3)cc(NCCCCCCN)nc12,3.0,40.1*,-7.9,37.4*
COc1cc(=O)c(C(=O)Nc2ccc(C#N)cc2)nn1-c1cccc(F)c1,61.8*,42.8*,64.5*,-0.1
COc1ccc(C2c3c(-c4ccccc4O)n[nH]c3C(=O)N2CCc2ccc(OC)c(OC)c2)cc1 (stereo not given),61.0*,-3.3,27.5,5.0
COc1ccc(C2c3cccn3CCN2S(=O)(=O)c2ccc(NC(C)=O)cc2)cc1 (stereo not given),-196.8,-17.2,-30.6,-55.3
O=C1CC(C(=O)Nc2ccc(Cl)cc2Cl)n2ncc(-c3ccccc3)c2N1 (stereo not given),-34.7,-10.2,-6.6,-9.6
Cc1ccc(CNC(=O)Cn2c(-c3ccccc3)nc(C)cc2=O)cc1,16.0,0.2,-2.6,4.5
Clc1ccc2c(Nc3ccc4c(c3)OCO4)ccnc2c1,-65.7,43.4*,55.7*,52.7*
Cn1c(=O)n(CCN2CCOCC2)c(=O)c2c1nc1n2CCN1c1cccc(Cl)c1,-10.8,-7.8,-4.1,6.2
O=C(CN1CCC2(CC1)Nc1cc(Cl)ccc1C1=NCCN12)NC1CCCC1,24.4,16.8,12.2,27.8
CCCN1CCN(C(=O)c2cnc(C)cn2)CC(Cc2ccc(-c3ccccc3)cc2)C1=O (stereo not given),-15.8,-16.9,-26.3,-30.5
CCN(Cc1ccccc1)c1nc2ccccc2nc1NS(=O)(=O)c1cc([N+](=O)[O-])ccc1C,19.3,19.6,34.0*,28.8
Cc1nc(-c2ncc[nH]2)cc(C2CCCN(Cc3cncs3)C2)n1 (stereo not given),-8.3,-7.8,-8.1,-19.6
O=C(O)c1ccccc1C(=O)N1CCN(c2ccc(C(F)(F)F)cn2)CC1,15.0,2.9,19.0,31.9*
NC(=O)c1ccc(NC(=O)c2cnn(Cc3ccccc3)c2)cc1,0.6,8.4,37.8*,15.4
CCCn1c2ccccc2n2cc(-c3ccc(-c4ccccc4)cc3)nc12,81.2*,16.9,34.1*,1.9
